# D1 ag: human D1 receptor agonism; P21728; HEK293 T-REx D1 cells, calcium flux, agonist mode; activation, % at 2 µM; hit rate 1% among 360,000; in the data active = activation above about 30%; note: 0% is about no effect
# Target sequence (P21728 whole entry, looked up): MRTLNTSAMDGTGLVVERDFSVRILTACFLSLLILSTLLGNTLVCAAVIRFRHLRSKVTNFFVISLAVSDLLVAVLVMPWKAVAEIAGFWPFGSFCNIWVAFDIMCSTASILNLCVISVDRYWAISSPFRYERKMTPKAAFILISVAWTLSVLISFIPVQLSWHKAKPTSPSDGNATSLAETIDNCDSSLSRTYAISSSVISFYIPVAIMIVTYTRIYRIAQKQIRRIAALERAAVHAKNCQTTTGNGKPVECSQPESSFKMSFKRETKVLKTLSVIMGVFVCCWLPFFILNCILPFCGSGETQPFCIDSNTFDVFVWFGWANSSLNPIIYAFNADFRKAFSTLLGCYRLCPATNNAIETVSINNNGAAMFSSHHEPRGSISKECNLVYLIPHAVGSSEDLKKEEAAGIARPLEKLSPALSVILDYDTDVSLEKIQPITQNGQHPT
#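 Inducible HEK293 T-REx D1 cells, force-coupled to calcium signalling, were plated at 4000 cells/well with tetracycline and held overnight at 30 C. After no-wash calcium dye loading, compound-evoked calcium rise over 180 s flagged agonists.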
# D1 antag: blocks dopamine activation of the human D1 receptor | P21728 | HEK293 TREx D1 cells, calcium flux, dopamine EC80; stronger effect = lower value | activity change, negative = inhibition, % at 10 µM | hit rate 3.2% among 360,000 | AID 504652; in the data active = activity change below about -30%; note: % is set by controls: 0 for no effect and ±100 for the full control effect
#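 Tetracycline-induced HEK293 Trex D1 cells, force-coupled to calcium, dye-loaded; compounds added and read 180 s, then EC80 dopamine added and calcium flux tracked kinetically another 180 s.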
# D1 PAM: human D1 dopamine receptor positive modulation; HEK293 TREx D1 cells, calcium flux, dopamine EC20 potentiation; P21728; AID 504651; potentiation, % at 10 µM; hit rate 0.036% among 360,000; in the data active = potentiation above about 30%; note: 0% is about no effect
# TRHR agonist-1: activates the human TRH receptor. TRHR cells, calcium flux fluo-8, FDSS agonist mode. activation, % at 2 µM. hit rate 0.18% among 360,000. AID 493084; in the data active = activation above about 30%; note: 0% is about no effect
#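 Agonist-mode FDSS calcium read (Ex 480/Em 530, 1 s cycles) in 1536-well TRHR cells with fluo-8 dye, after 10-cycle baseline and 23 nL compound addition; TRH at EC20 (10 nM final) added afterwards for the enhancer phase.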
# Epigenetic reg: derepresses silenced GFP reporter in murine cells | murine LDR cells, GFP reporter derepression, 30 h | Potency, µM (doses to about 53.9 µM), for the others: at the highest dose GFP activation, hits mostly activators | hit rate 0.2% among 280,000 | AID 1865; note: potency is the fitted concentration of half-maximal effect; % of control where 0% means no effect; nearly all actives have a fitted effect of over 60% in size
#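 Readout is the number of GFP-expressing murine LDR cells, counted by cytometry following washing. Cells were treated with compound for 30 h at 37 C; the stably integrated CMV-GFP locus is normally silent.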
# TRHR enhancer-1: allosteric enhancers of human TRH receptor. enhancement, % at 2 µM. P34981. hit rate 0.66% among 360,000. TRHR cells, fluo-8 calcium fluorescence, EC20 TRH enhancement; in the data active = enhancement above about 30%; note: 0% is about no effect
#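 Enhancer read-out: after compound pinning and an initial kinetic agonist-mode read, an EC20 of TRH (10 nM final) was injected and fluo-8 calcium signal (Ex 480/Em 530) followed at 1 s/cycle for 100 cycles in TRHR-expressing cells.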
# TRHR enhancer-2: confirmation of human TRH receptor allosteric enhancers; 970 tested, under 10 active; TRH receptor cell assay, enhancer confirmation qHTS; shares compounds with TRHR enhancer-1; activity change, negative = inhibition, % at 46.1 µM;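 note: compound effect scored on response to added TRH at EC20 of 10 nM; 0% is about no effect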
# TRHR agonist-2: confirmation of human TRH receptor agonists | shares compounds with TRHR enhancer-1 | TRHR-expressing cells, agonist activation read-out | Potency, µM (series often up to 46.1 µM), without a hit: at the top dose activation, usual class: activators | hit rate 8% among 970 | AID 493078; note: potency is the fitted concentration of half-maximal effect; 0% is about no effect; nearly all actives have a fitted effect of over 75% in size
# Active calls of the source: *; ? = inconclusive; . = no result given; [ ] = remark or other dose. Hits are enriched below; roughly 4.6% of the tested compounds scored in any of these assays. Unless noted, calls come from the whole dose curve; as a rule, active = well fitted curve in the direction sought with a large enough effect; inconclusive = small, poorly fitted or top-dose-only effect, or another doubt; inactive = no such curve, though single readings can be large; an effect the other way counts as inactive or inconclusive.
SMILES,D1 ag,D1 antag,D1 PAM,TRHR agonist-1,Epigenetic reg,TRHR enhancer-1,TRHR enhancer-2,TRHR agonist-2
Cc1ccc(Cl)cc1N1CCN(S(=O)(=O)N2CCCCC2)CC1,10,12,-1,0,0%,43*,0,1%
COc1cc(C(=S)N2CCOCC2)ccc1OC(=O)c1cccc(C)c1,7,-10,-1,-1,.,49*,-10,0%
Cc1cccc(C)c1NC(=S)N1CCC(c2ccccc2)C1 (centres undefined),1,7,-1,1,0%,49*,-15,0%
CCCCCCCN[C@H]1CCC[C@@H]1CCCCCCC(=O)O,.,.,.,.,0%,.,.,.
Cc1oc2cc3oc(=O)c(CC(=O)N[C@@H](C)C(=O)NC(Cc4ccc(Cl)cc4)C(=O)O)c(C)c3cc2c1C (some centres undefined),1,12,6,0,.,44*,14,3%
CC(OC(=O)CN1C(=O)C2CC=CCC2C1=O)C(=O)Nc1ccc(F)cc1Cl (centres undefined),8,5,-5,0,.,43*,3,7%
CCCNC(=O)OC[C@@H]1O[C@H](CCO/N=C2\c3cc(OC)ccc3O[C@H](c3cccc(OC)c3)[C@H]2O)C=C[C@@H]1Oc1ccc(OC)cc1,.,.,.,.,0%[10.1 µM],.,.,.
COc1cccc(C(=O)Nc2ccc3nc(SCC(=O)N4CCOCC4)sc3c2)c1,0,-3,-1,0,0%,1,.,.
CCC[C@@H]1C[C@@]1(CCC)C(NC(=O)c1cccs1)c1ccc(Cl)cc1 (some centres undefined),.,.,.,.,3%,.,.,.
O=C(NC1CCCCC1)C(c1ccc2ncccc2c1)N(Cc1ccccc1)C(=O)c1cccs1 (centres undefined),1,17,4,1,-1%,59*,-6,1%
Cc1nn2c(-c3cccc(NC(=O)c4ccco4)c3)nnc2c2ccccc12,0,3,2,-1,-1%,13,.,.
O=C(NC1CC1)C1=NOC(CNc2ncc(C(F)(F)F)cc2Cl)C1 (centres undefined),1,1,2,1,-3%,46*,-5,2%
CCOc1ccc(Nc2ccc(N3C(=O)CCC3=O)cc2[N+](=O)[O-])cc1,0,6,1,0,0%,48*,-10,5%
CN1C(=O)c2cccc3c(N(C)C)ccc(c23)C1=O,60*,-2,2,44*,.,8,7,16µM*
O=C(COc1ccc(Br)cc1)OCCN1CCCCC1,2,5,-3,30*,.,0,-6,1%
Cc1cn2c(N)c(C=C3C=C(Cl)C(=O)C(Cl)=C3)c(=O)nc2s1,51*,6,3,27,2%,-3,0,9.2µM*
CCCSc1nsc(NC(=O)C(c2ccccc2)c2ccccc2)n1,0,-1,-6,-1,12%,3,.,.
Cc1cccc(-c2nc(C)c(CCNC(=O)C(=O)Nc3cccc(Cl)c3C)s2)c1,0,6,-2,0,3%,-4,.,.
CCCn1c(=O)c2ccccc2n2c(SC(C)C(N)=O)nnc12 (centres undefined),-1,15,1,0,.,-1,.,.
CCOc1cc(C(=O)N2CC(=O)Nc3ccc(F)cc3C2c2ccccc2)cc(OCC)c1OCC (centres undefined),-1,1,2,0,-2%,-4,.,.
COc1ccc(Cn2c(O)c(/C=N/NC(=O)c3cccnc3)c3ccccc3c2=O)cc1,90*,10,6,57*,-2%,0,-2,21µM*
C=CCN(CC=C)Cc1c(C)[nH]c2c(C)c(C)ccc2c1=O,2,2,-6,-1,-1%,45*,-4,-1%
O=C(NCc1ccc(F)cc1)C(=O)NCC(c1ccco1)S(=O)(=O)c1cccs1 (centres undefined),22,.,-1,0,15%,-4,.,.
CCCCOc1ccc(OCCSc2nc3ccccc3n2CC(=O)O)cc1,1,5,-3,0,.,56*,4,-1%

# Screening data deposited in PubChem by National Center for Advancing Translational Sciences (NCATS).
